# According to the supplement of paper PMC9135407:
# “And” between values parts separate entries of the source, which are not always exact repeats. Identical values can stand only once. Counter-ions that a name gives are not always drawn. Among all 5,800 compounds or so, about 620 (11%) showed activity. The sample holds actives, similar compounds and a random draw of the others, so the mix is not that of the screen. Values without a mark were called inactive.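 Rule for the calls: active = score above a cut-off or among the top three wells of a plate; in these data no inactive exceeds 0.85.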
# Tested on: primary human hepatic stellate cells (donor 1)
# Assay: scaled lipid accumulation score (0 = DMSO-like, 1 = nortriptyline-like); higher = stronger HSC inactivation (lipid re-accumulation), active = hit call of the paper
# Settings: 48 h
# [1] = library stock concentration: 80 uM
# [2] = library stock concentration: 400 uM
# [3] = library stock concentration: 2 mM
# [4] = library stock concentration: 3.33 mM
# [5] = library stock concentration: 10 mM
# [6] = library stock concentration: 1 mM
compound,measurement,setting,value
CC(=O)Nc1cccc(-n2c(=O)n(C3CC3)c(=O)c3c(Nc4ccc(I)cc4F)n(C)c(=O)c(C)c32)c1,scaled lipid accumulation score,[1],≤ -0.009
same,scaled lipid accumulation score,[2],≤ -0.003
same,scaled lipid accumulation score,[3],0.049
same,scaled lipid accumulation score,[4],≤ 0
same,scaled lipid accumulation score,[5],≤ 0 and 0.058
O=C(N/N=C/c1ccc(O)c(O)c1)c1cc2ccccc2cc1O [Dynasore],scaled lipid accumulation score,[4],≤ -0.009
same,scaled lipid accumulation score,[5],0.182
"CN=C(N)NCCC[C@H](N)C(=O)O [L-Ornithine, N5-[imino(methylamino)methyl]-[CAS]]",scaled lipid accumulation score,[5],≤ 0
O=C(O[C@H]1[C@H](Oc2ccccc2COC(=O)C2(O)C=CCCC2=O)O[C@H](CO)[C@@H](O)[C@@H]1O)c1ccccc1 (stereo not given in full),scaled lipid accumulation score,[5],≤ 0
COc1cccc(OC)c1OCCNCC1COc2ccccc2O1 (stereo not given) [WB-4101 hydrochloride],scaled lipid accumulation score,[5],0.182
COc1cccc(OC)c1OCCNCC1COc2ccccc2O1 (stereo not given) [WB 4101 hydrochloride],scaled lipid accumulation score,[5],0.337
CCCCC[C@@H](O)/C=C/[C@H]1[C@H](C/C=C\CCCC(=O)O)[C@H](O)C[C@@H]1O [ent-Prostaglandin F2.alpha.],scaled lipid accumulation score,[6],≤ 0
CCOC(=O)/C=C/[C@H](CC(C)C)NC(=O)[C@H](CO)NC(=O)[C@@H](NC(=O)c1cccc(O)c1C)C(C)C,scaled lipid accumulation score,[6],≤ 0
C[C@@H]1C(=O)NC2=Nc3cccc(Cl)c3CN21 [Quazinone],scaled lipid accumulation score,[5],≤ 0
N=C1C=CC(=C(c2ccc(N)cc2)c2ccc(N)cc2)C=C1 [Pararosaniline pamoate],scaled lipid accumulation score,library stock concentration: 3 mM,0.375
same,scaled lipid accumulation score,[5],0.435
C=CC(=O)Nc1cccc(Nc2nc(NC3CCC(N(C)C)CC3)nc3c2ncn3C(C)C)c1 (stereo not given),scaled lipid accumulation score,[1],≤ 0
same,scaled lipid accumulation score,[2],≤ 0
same,scaled lipid accumulation score,[3],≤ 0
same,scaled lipid accumulation score,[5],0.782
CCCCC[C@H](O)/C=C/[C@H]1C=CC(=O)[C@@H]1CCCCCCC(=O)OCC [Prostaglandin A1 ethyl ester],scaled lipid accumulation score,[6],≤ 0
NC(N)=O,scaled lipid accumulation score,[5],≤ 0
same,scaled lipid accumulation score,library stock concentration: 33.3 mM,≤ 0
CC/C=C\C/C=C\C/C=C\C/C=C\CCCCC(=O)O [Stearidonic Acid],scaled lipid accumulation score,[6],≤ 0
C=C1C[C@H](O)[C@H](C/C=C\CCCC(=O)O)[C@H]1/C=C/C(=O)CCCCC [11-deoxy-11-methylene-15-keto Prostaglandin D2],scaled lipid accumulation score,[6],≤ 0
COc1cc(N2CCC(N3CCN(C)CC3)CC2)ccc1Nc1ncc(Cl)c(-c2c[nH]c3ccccc23)n1 [listing 1 of 2 here],scaled lipid accumulation score,[1],0.057
same,scaled lipid accumulation score,[2],0.358
COc1cc(C(=O)N2CCC(N3CCN(C)CC3)CC2)ccc1Nc1ncc2c(n1)N(C)c1ccccc1C(=O)N2C [listing 1 of 2 here],scaled lipid accumulation score,[5],0.929 (active)
COc1cc(N2CCC(N)CC2)ccc1Nc1ncc(Cl)c(-c2c[nH]c3ccccc23)n1,scaled lipid accumulation score,[4],0.146
same,scaled lipid accumulation score,[5],0.238
COc1cc(N2CCC(N3CCN(C)CC3)CC2)ccc1Nc1ncc(Cl)c(-c2c[nH]c3ccccc23)n1 [listing 2 of 2 here],scaled lipid accumulation score,[3],0.981 (active)
same,scaled lipid accumulation score,[5],0.967 (active)
COc1cc(N2CCN(C)CC2)ccc1Nc1ncc2c(n1)N(C)c1ccccc1C(=O)N2C,scaled lipid accumulation score,[1],0.087
same,scaled lipid accumulation score,[2],0.062
same,scaled lipid accumulation score,[3],0.241
same,scaled lipid accumulation score,[5],0.703
COc1cc(C(=O)N2CCC(N3CCN(C)CC3)CC2)ccc1Nc1ncc2c(n1)N(C)c1ccccc1C(=O)N2C [listing 2 of 2 here],scaled lipid accumulation score,[1],≤ 0
same,scaled lipid accumulation score,[2],0.015
same,scaled lipid accumulation score,[3],0.329
CCCCCCCCCCCCCCC(F)C(=O)O (stereo not given) [2-Fluoropalmitic Acid],scaled lipid accumulation score,[6],≤ 0
CCCCCCCCCCCCCCC(F)C(=O)O (stereo not given) [2-Fluoropalmitic acid],scaled lipid accumulation score,[6],≤ -0.021
CCCCCC(=O)/C=C/[C@H]1[C@H](O)CC(=O)[C@@H]1C/C=C\CCCC(=O)O [15-keto Prostaglandin E2],scaled lipid accumulation score,[6],≤ 0
CO[C@@H]1[C@@H](O[C@@H]2O[C@H](C)[C@@H](O[C@H]3C[C@@](C)(O)[C@@H](OC(=O)CC(C)C)[C@H](C)O3)[C@H](N(C)C)[C@H]2O)[C@@H](CC=O)C[C@@H](C)[C@@H](O)/C=C/C=C/C[C@@H](C)OC(=O)C[C@H]1O,scaled lipid accumulation score,[5],0.014
CCCCCC(O)C=CC1C(O)CC(O)C1CCCCCCC(=O)O (stereo not given) [Prostaglandin  F1a],scaled lipid accumulation score,[6],≤ -0.021
COc1cc(/C=C(\C#N)C(=O)Nc2nnc(C(F)(F)F)s2)ccc1OCc1ccc(C(F)(F)F)cc1C(F)(F)F,scaled lipid accumulation score,[5],≤ 0
O=c1cc(-c2ccc(O)cc2)oc2c([C@@H]3O[C@H](CO)[C@@H](O)[C@H](O)[C@H]3O)c(O)cc(O)c12 [Vitexin],scaled lipid accumulation score,,≤ 0
CN(C)c1ccc2nc3ccc(=[N+](C)C)cc-3sc2c1 [Methylene blue],scaled lipid accumulation score,library stock concentration: 5.9 mM,0.252
CCCCCCCC/C=C\CCCCCCCC(=O)c1nc2ncccc2o1 [Oleoyl Oxazolopyridine],scaled lipid accumulation score,[6],0.017
O=C1c2ccccc2C(=O)c2c1ccc(O)c2O [Alizarin],scaled lipid accumulation score,[4],≤ 0
same,scaled lipid accumulation score,[5],≤ 0
CC1(C)C(=O)N=C2C1=C(O)C(=O)c1ccccc12,scaled lipid accumulation score,[5],0.923 (active)
CC(C)=CCC1=C(O)C(=O)c2ccccc2C1=O [Lapachol],scaled lipid accumulation score,[5],≤ 0
COc1ccc(/C=C2\COc3ccc(C)cc3C2=O)cc1O,scaled lipid accumulation score,[5],0.275
CC1(C)C=C(CN2C/C(=C\c3ccc(F)cc3)C(=O)/C(=C/c3ccc(F)cc3)C2)C(C)(C)N1O,scaled lipid accumulation score,[4],0.264
same,scaled lipid accumulation score,[5],0.694
Cc1ccc(/C=C2\CNC/C(=C\c3ccc(C)cc3)C2=O)cc1.Cl,scaled lipid accumulation score,[5],1.43 (active)
CN(C)CCSSCCNC(=O)C1CCN(C(=O)CSc2ccc(Cl)cc2)CC1,scaled lipid accumulation score,[4],≤ -0.009
same,scaled lipid accumulation score,[5],≤ 0
CCCCC[C@H](O)/C=C/[C@@H]1[C@@H](C/C=C\CCCC(=O)NCCO)[C@@H](O)C[C@@H]1O [11.beta.-Prostaglandin F2.alpha. Ethanolamide],scaled lipid accumulation score,[6],≤ 0
CCCCC/C=C\C/C=C\C/C=C\C=C\[C@@H](O)CCCC(=O)O,scaled lipid accumulation score,library stock concentration: 100 uM,≤ -0.021
